In the library only some 2.4% were active in any assay of this set; here they are far more common.
PINK1 modulator – changes PINK1 expression; AID 624263; Potency, µM (series often up to 76.6 µM), inactives show at the highest dose activation (PINK1 increase), hits mostly activators; 0.2% of 410,000 active; PINK1 immunofluorescence, high-content cytometry, 24 h; active = well fitted activation curve with a large enough effect; inconclusive = small, poorly fitted or top-dose-only effect; cell line not stated here; also: % of control where 0% means no effect; nearly all actives have a fitted effect of over 65% in size
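PINK1 protein level read as immunofluorescence by microplate cytometer in a fixed, stained stable cell line after 24 h exposure to five compound concentrations, with CCCP as control.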
Nrf2 ARE act – activators of Nrf2 (ARE) signaling; AREc32 ARE-luciferase reporter (MCF7-derived line), luminescence, 24 h; Potency, µM (doses to about 46.1 µM), for inactives: at the top dose activation, actives largely listed as activators; 0.31% of 410,000 active; AID 624171; also: % of control where 0% means no effect; nearly all actives have a fitted effect of over 65% in size
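AREc32 cells carrying an ARE-driven firefly luciferase, 1000 cells/well in OPTI-MEM with 5% FBS, dosed after overnight attachment and incubated 24 hr at 37 deg C. Steady-Glo luminescence read after 30 min at RT.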
Epigenetic reg – regulators of epigenetic silencing causing reporter derepression in mouse cells | murine LDR cells, GFP reporter derepression, 30 h | Potency, µM (highest dose often 53.9 µM), inactives show top-dose GFP activation, usual class: activators | 0.2% of 280,000 active; also: % of control where 0% means no effect; nearly all actives have a fitted effect of over 60% in size
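Murine LDR cells carrying a silenced, genomically integrated CMV-driven GFP reporter were exposed to compound for 30 hours at 37 C. After PBS washes, GFP-positive cells (20–120 um objects) were counted by laser-scanning microplate cytometry.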
Nrf2 inh – Nrf2 pathway inhibition; A549 ARE-Fluc reporter, luciferase luminescence, 18-24 h; Potency, µM (titrated, usually from 46 µM), without a hit: top-dose activity change, negative = inhibition, actives largely listed as inhibitors; 2.1% of 360,000 active; also: % is scaled to controls: 0 for no effect and ±100 for the full control effect; nearly all actives have a fitted effect of over 60% in size
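A549 ARE_Fluc cells, 5000/well, 5% FBS OPTI-MEM; compounds in dose-response, 18-24 h at 37 °C/5% CO2; CellTiter-Fluor viability read (Ex 405/Em 525), then BugLite luciferase luminescence = Nrf2 activity.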
A549 viability – A549 cytotoxicity, counter-screen for Nrf2 inhibitors; Potency, µM (highest dose often 46 µM), for the others: at the highest dose activity change, negative = cytotoxicity, usual class: inhibitors; AID 504648; 0.16% of 390,000 active; A549 ARE-Fluc cells, CellTiter-Fluor viability, 18-24 h; also: % is scaled to controls: 0 for no effect and ±100 for the full control effect
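A549 ARE-Fluc cells in 5% FBS OPTI-MEM, 5000 cells/well, rested 2 h then exposed to compounds in concentration-response for 18-24 h at 37 °C. Viability by CellTiter-Fluor fluorescence (Ex 405/Em 525) after 30 min; luciferase luminescence (BugLite, 15 min, RT) read afterwards.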
* marks the source's active call; other numbers are inactive results; ? = inconclusive; . = not tested or not shown; ! = not confirmed by another sample; [ ] = another dose, or the depositor's remark. Unless noted, calls follow the shape of the dose curve; as a rule, active = well fitted curve in the direction sought with a large enough effect; inconclusive = small, poorly fitted or top-dose-only effect, or another doubt; inactive = no such curve, though single readings can be large; an effect the other way counts as inactive or inconclusive. Potency is read from the fitted curve at half-maximal effect.

SMILES	PINK1 modulator	Nrf2 ARE act	Epigenetic reg	Nrf2 inh	A549 viability
COc1ccccc1CNc1ccc(-c2nc(-c3ccccn3)no2)cc1[N+](=O)[O-]	1%	3%	4%	7%	-1%
CCc1ccc(OCC2c3cc(OC)c(OC)cc3CCN2C(=S)NC)cc1 (stereo unspecified)	6%	9%	-4%	18µM*	-28%
O=C(c1ccc(N2CCC(NCCCn3ncc4ccccc43)CC2)cc1)N1CCc2ccccc2C1	1%	.	.	.	.
CC(=O)C1=C(C)NC(SCC(=O)c2cc(Cl)ccc2Cl)=C(C#N)C1c1ccco1 (stereo unspecified)	3%[38.3 µM]	23%	-9%	7.3µM*	?
O=S1(=O)N=C(Oc2cccc(C(F)(F)F)c2)c2ccccc21	.	.	.	5%	2%
C=CCSc1nnc(-c2cccc3ccccc23)o1	-1%	4%	.	-13%	3%
CN(N)c1nc(C(F)(F)F)nc2ccccc12	1%	0%	-3%	-10%	0%
O=c1cc2oc3cc(O)c(O)cc3c(-c3ccccc3O)c-2cc1O	7%	?	-1%	?	-18%
COc1ccc(CNC(=O)C2CCC(CNS(=O)(=O)c3ccc4c(c3)CCCC(=O)N4)CC2)cc1 (stereo unspecified)	0%	10%	-2%	0%	?
COc1ccc(/C=C2/CCc3ccccc3C2=O)cc1OC	6%	?	-3%	23µM*	-9%
COc1ccccc1CNS(=O)(=O)c1ccc2c(c1)CC(C)N2C(=O)C1CC1 (stereo unspecified)	1%	4%	.	16%	1%
CCCCC(=O)OCc1cc(=O)n2nc(C3CCCCC3)sc2n1	0%	0%	1%	?	13%
CC(=O)c1ccc(-c2ccc3c4c(ccc3c2)OC(CNC(=O)C(C)N2CCOCC2)C4)s1 (stereo unspecified)	-1%	.	.	.	.
CCN(CC)C(=O)CN(c1cc2c(cc1OC)oc1ccccc12)S(=O)(=O)c1ccccc1	5%	-1%	-1%	16µM*	?
Cn1c(SCC(=O)N/N=C/C=C\c2ccco2)nc2ccccc21	-1%	?	-2%	-9%	-2%
COC(=O)CNC(=O)COC(=O)/C=C/c1ccccc1[N+](=O)[O-]	2%	28%	2%	22%	0%
COCc1c(C(=O)NC2CCCCC2)cnn1-c1nccc(-c2cc(C)sc2C)n1	1%	.	.	.	.
CN(Cc1cc(Cl)cc(Cl)c1)CC(C(=O)c1ccccc1)c1ccccc1 (stereo unspecified)	1%	11µM*	.	-8%	11%
CN(C)c1ccc(/C=C/c2nc3ccccc3s2)cc1	45µM*	-3%	?	?	-4%
Clc1ccc(C2=NNC(=NCc3ccc4c(c3)OCO4)SC2)cc1	13%	7%	-1%	23µM*	?
COc1ccc([C@H]2CC(=O)C=C(c3ccc(Cl)c(C(F)(F)F)c3)C2)cc1OC	1%	0%	.	16µM*	?
CN(Cc1cnc2nc(N)nc(N)c2n1)c1ccc(C(=O)N[C@@H](CCC(=O)O)C(=O)O)cc1	-1%	0%	1%	1.5µM*!	-18%
COCCOc1ccc(C(F)(F)F)cc1NC(=O)c1ccc(C)cc1	8%	11µM*	5%	-1%	0%
Cn1cc(C(=O)c2ccc(Cl)cc2Cl)cc1C(=O)N/N=C(\N)COc1ccc(Cl)cc1	6%	-1%	-2%	13µM*	-20%
CCn1c(-c2cccc(OC)c2)nc2cc(NC(C)=O)cc(C(=O)N3CCCC(C(C)=O)C3)c21 (stereo unspecified)	0%	.	.	.	.
SMILES	PINK1 modulator	Nrf2 ARE act	Epigenetic reg	Nrf2 inh	A549 viability
CC(C)CNc1ncnc2oc(-c3ccco3)c(-c3ccco3)c12	1%	.	.	16µM*	-14%
CCn1nc(C)c2c(-c3ccccc3)cc(=O)n(C(C)C(=O)NCCc3ccccc3)c21 (stereo unspecified)	?	5%	1%	18µM*	-11%
CCN1CCN(C(=O)CS(=O)(=O)Cc2nc(-c3ccccc3C)oc2C)CC1	1%	0%	.	-7%	-1%
COc1ccc(CNC(=O)CSc2ncc3c(n2)-c2cc(Cl)ccc2N(Cc2ccccc2)S3(=O)=O)cc1OC	0%	8%	22µM*	20%	-3%
COc1ccc(/C=C2/CCCC(CN(C)C)C2=O)cc1 (stereo unspecified)	-7%	10µM*	.	8%	0%
O=C(CSc1nc2ccccc2c(=O)n1CCCN1CCOCC1)Nc1ccc(F)c(Cl)c1	1%	0%	.	-24%	-27%

From PubChem
